Measured values as given in PubChem BioAssay.
“And” between values parts separate entries of the source, which are not always exact repeats. Equal values may be shown once. The source made the active and inactive calls.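 Rule for the calls, unless noted: active = thallium flux through the channel raised or lowered by more than 3 SD from vehicle-only wells, actives on both sides; inactive = the rest.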

How the values were obtained:
[1] = stimulators of nuclear beta-catenin in C2C12, primary screen, imaging, WNT3A-conditioned medium, mouse C2C12, NPC library (AID 1117326; in the data active = nuclear beta-catenin stimulation mostly above about 4.2%, no sharp cut-off; inactive = mostly below about 10%); details: stronger effect = higher value
[2] = stimulators of insulin release from INS-1E, primary screen, cell-based, 5 mM glucose, NPC library (AID 1117329;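 active = compound raises insulin release from rat beta cells at 5 mM glucose, no numeric limit stated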); details: rat INS-1E insulin secretion, at 10 µM, stronger effect = higher value
[3] = growth inhibition of GSK3B-pretreated HCT116 cells – cell-based, CellTiter-Glo, 0.2 to 20 µM (AID 1117336;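 active = compounds lowering colon cancer cell viability after pretreatment blocking the GSK3B kinase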); details: HCT116 viability after GSK3B inhibitor, at 20 µM, stronger effect = higher value
[4] = inhibition of endothelial tube formation, primary screen, imaging, VEGF stimulated, CD31 staining, tube area, NPC library (AID 1117340;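 active = compound that reduces growth-factor-driven endothelial tube area in a mixed cell culture, no cutoff stated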); details: VEGF-stimulated ADSC/ECFC co-culture, at 10 µM, stronger effect = higher value
[5] = glucagon-like peptide 1 release enhancers, primary assay, NCI-H716 cell line, NPC library (AID 1117341;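 active = compound raises GLP1 secretion from the human gut endocrine cells, with no numeric limit stated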); details: NCI-H716 cells, at 10 µM, stronger effect = higher value
[6] = HCT116 colon cancer cell growth inhibition, primary screen, CellTiter-Glo luminescence, NPC library (AID 1117342;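 active = compounds that lower survival of HCT116 colon cancer cells in the luminescence readout, no numeric limit stated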); details: at 20 µM (top of the series)
[7] = CellTiter-Glo luminescent readout of SW480 viability loss, NPC library primary (AID 1117343;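 active = compounds that lower viability of the colon cancer cells in the luminescence readout, with no numeric limit stated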); details: CellTiter-Glo luminescence; at 20 µM (top of the series)
[8] = decreased DLD-1 cellular survival, CellTiter-Glo luminescent readout, NPC compound collection, primary HTS (AID 1117346;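 active = compounds that lower survival of DLD-1 colon cancer cells in the luminescence readout, no cutoff given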); details: DLD-1 viability, CellTiter-Glo luminescence; at 20 µM (top of the series)
[9] = biological target: 6-phosphogluconate dehydrogenase, decarboxylating (Homo sapiens) (UniProt P52209); assay: 6PGD enzyme inhibitors, primary screen, biochemical, human, recombinant enzyme, NADPH absorbance (AID 1159550;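 active = at least 20% inhibition of 6-phosphogluconate dehydrogenase activity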); details: recombinant 6PGD, NADPH absorbance 341 nm; at 10 µM; stronger effect = higher value
[10] = modulation of C. elegans fzo-1 (AID 1259413; call rule not given here;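 note: fzo-1 mutant C. elegans worms in liquid wells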); details: C. elegans fzo-1 modulator screen, mean read-out; stronger effect = higher value
[11] = differential killing of epithelial or mesenchymal cells, primary screen, imaging, PC-3E GFP, TEM4-18 mCherry, co-culture (AID 1345086;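 active = compounds killing one labelled cell type while sparing the other, by normalised counts and ratio limits, not self-fluorescent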;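 for all read-outs here: cells exposed to compound for 72 h before imaging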;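 for red/green cell ratio (normalised): normalised mesenchymal count divided by normalised epithelial count so high means epithelial killing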); details: imaging cell counts, at 1 µM; for red/green cell ratio (normalised): actives lie on both sides, counts scaled to control wells, 1 = unselective
[12] = survival rescue of mitochondrial mutant cells in low glucose, primary screen, MELAS cybrids, Rieske KO mouse fibroblasts, CellTiter-Glo (AID 1508586;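 active = mean z-score across replicates of 1.96 or higher in either the MELAS or the Rieske mutant cell line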;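 note: z relative to plate mean and SD of compound and empty wells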)
[13] = biological target: NAD(+) hydrolase SARM1 (Homo sapiens) (UniProt Q6SZW1); assay: SARM1 TIR NADase inhibitors, cell lysate, NAD-Glo luminescence (AID 1508614;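 active = compound whose remaining NAD level is above about 45 nM, limit read from the data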;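 note: higher remaining NAD means stronger inhibition of SARM1 NADase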); details: SAM-TIR HEK293T lysate NADase, at 1 µM, stronger effect = higher value
[14] = biological target: Mitogen-activated protein kinase 7 (Homo sapiens) (UniProt Q13164); assay: ERK5 transactivation activators in reporter cells, primary screen, cell-based, HTS (AID 1508626;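 active = luciferase signal above three times the same-plate solvent-only control wells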;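 note: luciferase driven by Gal4-ERK5 fusion binding five Gal4 sites before minimal TATA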); details: HeLa Gal4-ERK5 transactivation, 18 h, at 5 µM, stronger effect = higher value
F380Y = assay: modulators of BK channel variants, profiling panel, selectivity assay, cell-based, U2OS BacMam, thallium flux, beta subunits (AID 1259406); details: at 30 µM;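 note: initial slope of Thallos dye fluorescence rise after thallium is added; log ratio against the mean of 0.3% DMSO vehicle wells on the same plate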
F380Y/beta1 = assay: as above; details: at 30 µM
F380Y/beta2Delta = assay: as above; details: at 30 µM
[15] = sensitizers of A549 cells to miR-34 induction, primary screen, imaging, A549 dox-inducible miR-34, nuclei and caspase counts (AID 1347080;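 active = compounds whose cell count with miR-34 switched on is under 0.7 times the count with it off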); details: A549 miR-34 inducible, Hoechst nuclei count, 48 h
[16] = ICB984 medulloblastoma cell growth inhibition, synergistic combos for chromothripsis tumors, cisplatin or BGB combos (AID 1671451; call rule not given here;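 note: cells exposed for 96 hours before readout; 0% = vehicle DMSO and 100% = killing by high DMSO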); details: ICB984 medulloblastoma cells, drug combinations, stronger effect = higher value
[17] = measured here: epithelial PC-3E GFP cell survival
[18] = measured here: mesenchymal TEM4-18 mCherry cell survival
[19] = MELAS cybrid survival, CellTiter-Glo 48 h, stronger effect = higher value
[20] = Rieske KO mouse fibroblast survival, CellTiter-Glo 72 h

Sequence of Mitogen-activated protein kinase 7 (Homo sapiens) (Q13164 whole entry, looked up, the tested form may be a part): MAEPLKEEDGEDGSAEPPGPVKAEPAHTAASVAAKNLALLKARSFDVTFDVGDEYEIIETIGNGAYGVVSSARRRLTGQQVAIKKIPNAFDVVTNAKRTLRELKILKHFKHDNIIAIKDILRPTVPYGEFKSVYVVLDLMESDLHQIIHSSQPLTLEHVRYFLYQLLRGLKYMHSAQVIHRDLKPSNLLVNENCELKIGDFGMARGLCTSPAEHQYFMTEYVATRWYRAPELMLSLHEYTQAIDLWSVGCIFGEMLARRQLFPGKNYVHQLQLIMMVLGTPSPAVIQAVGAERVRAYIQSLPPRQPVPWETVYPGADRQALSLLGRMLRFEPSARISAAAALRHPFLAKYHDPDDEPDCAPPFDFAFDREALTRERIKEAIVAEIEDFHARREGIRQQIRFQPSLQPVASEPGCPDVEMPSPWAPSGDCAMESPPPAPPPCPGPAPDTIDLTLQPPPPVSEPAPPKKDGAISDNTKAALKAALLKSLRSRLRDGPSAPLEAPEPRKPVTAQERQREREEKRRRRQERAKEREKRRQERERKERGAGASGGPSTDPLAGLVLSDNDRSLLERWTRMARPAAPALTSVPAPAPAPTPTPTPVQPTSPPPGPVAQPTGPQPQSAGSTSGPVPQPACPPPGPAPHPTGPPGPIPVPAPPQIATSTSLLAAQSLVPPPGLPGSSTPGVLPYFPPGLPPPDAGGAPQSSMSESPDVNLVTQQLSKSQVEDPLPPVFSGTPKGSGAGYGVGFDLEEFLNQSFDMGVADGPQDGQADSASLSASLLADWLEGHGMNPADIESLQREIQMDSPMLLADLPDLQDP
Sequence of 6-phosphogluconate dehydrogenase, decarboxylating (Homo sapiens) (P52209 whole entry, looked up): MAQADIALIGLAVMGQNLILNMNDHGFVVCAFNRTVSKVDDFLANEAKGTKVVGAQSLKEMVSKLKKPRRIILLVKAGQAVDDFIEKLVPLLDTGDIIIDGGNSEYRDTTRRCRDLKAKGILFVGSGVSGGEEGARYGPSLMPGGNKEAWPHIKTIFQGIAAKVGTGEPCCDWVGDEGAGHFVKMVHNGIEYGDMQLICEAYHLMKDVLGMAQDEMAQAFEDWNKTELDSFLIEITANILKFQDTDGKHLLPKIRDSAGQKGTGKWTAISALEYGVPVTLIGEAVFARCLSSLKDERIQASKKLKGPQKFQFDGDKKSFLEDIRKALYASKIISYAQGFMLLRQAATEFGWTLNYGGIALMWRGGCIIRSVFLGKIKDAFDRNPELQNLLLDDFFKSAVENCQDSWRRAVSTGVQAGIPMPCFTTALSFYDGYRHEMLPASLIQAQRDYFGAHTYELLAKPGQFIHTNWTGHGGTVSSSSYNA
Sequence of NAD(+) hydrolase SARM1 (Homo sapiens) (Q6SZW1 whole entry, looked up, the tested form may be a part): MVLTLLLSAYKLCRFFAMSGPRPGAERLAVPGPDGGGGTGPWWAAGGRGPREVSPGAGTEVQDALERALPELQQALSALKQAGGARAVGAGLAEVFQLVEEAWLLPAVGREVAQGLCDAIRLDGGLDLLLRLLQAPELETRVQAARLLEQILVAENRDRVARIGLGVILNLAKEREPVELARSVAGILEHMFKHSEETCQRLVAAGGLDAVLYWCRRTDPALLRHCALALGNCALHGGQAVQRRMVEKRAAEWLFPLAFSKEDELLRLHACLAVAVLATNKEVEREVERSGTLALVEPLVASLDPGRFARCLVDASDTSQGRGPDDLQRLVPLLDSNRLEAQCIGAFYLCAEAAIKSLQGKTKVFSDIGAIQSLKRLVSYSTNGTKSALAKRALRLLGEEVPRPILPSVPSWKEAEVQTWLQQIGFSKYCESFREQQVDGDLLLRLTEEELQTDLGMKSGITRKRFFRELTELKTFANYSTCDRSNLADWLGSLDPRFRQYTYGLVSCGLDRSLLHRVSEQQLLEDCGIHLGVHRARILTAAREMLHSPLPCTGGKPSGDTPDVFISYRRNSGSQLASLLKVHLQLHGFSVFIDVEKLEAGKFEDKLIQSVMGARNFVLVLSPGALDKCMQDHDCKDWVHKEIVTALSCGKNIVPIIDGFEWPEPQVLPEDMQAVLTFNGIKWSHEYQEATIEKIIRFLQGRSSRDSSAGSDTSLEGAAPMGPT

O=C(O)c1cc(=O)c2c(OCC(O)COc3cccc4oc(C(=O)O)cc(=O)c34)cccc2o1
nuclear beta-catenin stimulation ([1]; at 10 µM): -1.8% (inactive)
nuclear beta-catenin stimulation ([1]; stimulation, at 2 µM): 1.3%
insulin secretion stimulation [2]: 1.6% (inactive)
viability decrease [3]: -32.8% (inactive)
tube area decrease [4]: -2.5% (inactive)
GLP1 secretion stimulation [5]: -0.5% (inactive)
inhibition of viability [6]: 2.4% (inactive)
viability decrease (inhibition) [7]: 19.3% (inactive)
viability decrease (inhibition) [8]: -7.8% (inactive)
inhibition [9]: 10.5% (inactive)
mean signal [10]: 249 (inactive)
red/green cell ratio (normalised) [11]: 1.26 (inactive)
normalised cell number [11, 17]: 1.29
normalised cell number [11, 18]: 1.63
z-score [12, 19]: 0.0651 (inactive) and -0.552 (inactive)
z-score [12, 20]: 0.522 and -0.245
remaining NAD [13]: 10 nM (inactive)
luciferase signal [14]: 72 AU (inactive)
log fold change Tl+ flux (F380Y): -0.0252 (inactive)
log fold change Tl+ flux (F380Y/beta1): -0.0414 (inactive)
log fold change Tl+ flux (F380Y/beta2Delta): -0.0103 (inactive)

CS(=O)(=O)OCCCCOS(C)(=O)=O
nuclear beta-catenin stimulation ([1]; at 10 µM): 1.2% (inactive)
nuclear beta-catenin stimulation ([1]; stimulation, at 2 µM): 0.6%
insulin secretion stimulation [2]: 0.2% (inactive)
viability decrease [3]: 3.6% (inactive)
tube area decrease [4]: 32.5% (inactive)
GLP1 secretion stimulation [5]: -1.7% (inactive)
inhibition of viability [6]: -1.23% (inactive)
viability decrease (inhibition) [7]: 31.8% (inactive)
viability decrease (inhibition) [8]: -11% (inactive)
inhibition [9]: 1.77% (inactive)
mean signal [10]: 241 (inactive)
red/green cell ratio (normalised) [11]: 1.02 (inactive)
normalised cell number [11, 17]: 1.16
normalised cell number [11, 18]: 1.19
fold change ([15]; stronger effect = lower value, cell number ratio, induced over uninduced): 0.955 (inactive) and 0.888 (inactive) and 0.86 (inactive)
fold change ([15]; measured here: relative caspase fold change +Dox/-Dox): 1.41 and 0.655 and 1.42
cell count ([15]; measured here: total cells with miR-34 induction, stronger effect = lower value): 9740 and 7120 and 8790
cell count ([15]; measured here: total cells without miR-34 induction): 10200 and 8020
z-score [12, 19]: -0.182 (inactive) and -0.283 (inactive)
z-score [12, 20]: -0.743 and -0.155
remaining NAD [13]: 10 nM (inactive)
luciferase signal [14]: 52 AU (inactive)
inhibition ([16]; BGB IC20 combo, at 0.005 µM): -15.4% and -25.1%
inhibition ([16]; BGB IC40 combo, at 0.005 µM): -13.7% and -14%
inhibition ([16]; BGB IC40 combo, at 0.05 µM): -7.43% and 3.18%
inhibition ([16]; at 0.5 µM): -25.5% (inactive) and -7% (inactive)
inhibition ([16]; cisplatin combo, at 0.05 µM): -11.3% and 3.18%
inhibition ([16]; cisplatin combo, at 0.5 µM): -9.08% and -3.26%
inhibition ([16]; cisplatin combo, at 5 µM): -50.4% and -16.4%
inhibition ([16]; measured here: 5 uM single agent, at 5 µM): -29.1% and 6.4%
log fold change Tl+ flux (F380Y): -0.0118 (inactive)
log fold change Tl+ flux (F380Y/beta1): 0.0504 (inactive)
log fold change Tl+ flux (F380Y/beta2Delta): 0.00156 (inactive)

CCN(Cc1ccncc1)C(=O)C(CO)c1ccccc1 (stereo not given)
nuclear beta-catenin stimulation ([1]; at 10 µM): 0.5% (inactive)
nuclear beta-catenin stimulation ([1]; stimulation, at 2 µM): -1.9%
insulin secretion stimulation [2]: 1.6% (inactive)
viability decrease [3]: 11.6% (inactive)
tube area decrease [4]: 7.1% (inactive)
GLP1 secretion stimulation [5]: 0.1% (inactive)
inhibition of viability [6]: 14.3% (inactive)
viability decrease (inhibition) [7]: 12% (inactive)
viability decrease (inhibition) [8]: 3.8% (inactive)
inhibition [9]: -16.3% (inactive)
mean signal [10]: 244 (inactive)
red/green cell ratio (normalised) [11]: 1.08 (inactive)
normalised cell number [11, 17]: 1.08
normalised cell number [11, 18]: 1.16
z-score [12, 19]: 0.0477 (inactive) and 0.409 (inactive) and -0.211 (inactive)
z-score [12, 20]: 0.0479 and 0.424 and 0.901
remaining NAD [13]: 10 nM (inactive)
luciferase signal [14]: 108 AU (inactive)
log fold change Tl+ flux (F380Y): 0.0305 (inactive)
log fold change Tl+ flux (F380Y/beta1): -0.00694 (inactive)
log fold change Tl+ flux (F380Y/beta2Delta): -0.0245 (inactive)
